Screening results deposited in PubChem BioAssay by National Center for Advancing Translational Sciences (NCATS).
Only some compounds are listed: those with a hit (about 0.8% of all), similar ones and a draw of the others.
TRPML1 agonist: activates the human TRPML1 channel. activation, % (concentration not given with the values). AID 624414. TRPML1-expressing cells, Ca2+ dye fluorescence, FDSS. hit rate 0.12% among 410,000. Q9GZU1; in the data active = activation above about 50%; inconclusive = mostly about 30% to 49%; also: 0% is about no effect
Target sequence (Q9GZU1 whole entry, looked up): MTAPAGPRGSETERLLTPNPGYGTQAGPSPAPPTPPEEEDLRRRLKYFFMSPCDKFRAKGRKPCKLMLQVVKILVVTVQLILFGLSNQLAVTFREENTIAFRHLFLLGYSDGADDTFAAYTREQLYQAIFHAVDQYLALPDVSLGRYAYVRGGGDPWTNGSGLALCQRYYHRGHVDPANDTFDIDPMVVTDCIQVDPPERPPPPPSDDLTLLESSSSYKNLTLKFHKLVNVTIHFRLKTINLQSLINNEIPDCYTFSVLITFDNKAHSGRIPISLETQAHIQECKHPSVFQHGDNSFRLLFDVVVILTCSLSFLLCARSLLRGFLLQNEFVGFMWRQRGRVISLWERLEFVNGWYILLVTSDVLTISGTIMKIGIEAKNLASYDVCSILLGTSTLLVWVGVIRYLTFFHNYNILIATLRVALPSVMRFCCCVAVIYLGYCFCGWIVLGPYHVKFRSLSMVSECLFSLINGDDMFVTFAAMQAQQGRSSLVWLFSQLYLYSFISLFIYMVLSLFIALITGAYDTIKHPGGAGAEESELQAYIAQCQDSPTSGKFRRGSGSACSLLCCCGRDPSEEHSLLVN
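Tetracycline-induced TRPML1-DL cells are seeded and incubated overnight before loading with a no-wash Ca2+ dye and quencher. Agonist activity is taken from the 110 s fluorescence read following compound pin-transfer on an FDSS, before EC80 54-4 challenge.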
TRHR ag: activates the human TRH receptor; P34981; TRHR cells, calcium flux fluo-8, FDSS agonist mode; activation, % at 2 µM; hit rate 0.18% among 360,000; in the data active = activation above about 30%; also: 0% is about no effect
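Agonist-mode FDSS calcium read (Ex 480/Em 530, 1 s cycles) in 1536-well TRHR cells with fluo-8 dye, after 10-cycle baseline and 23 nL compound addition; TRH at EC20 (10 nM final) added afterwards for the enhancer phase.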
GRP78 ERSR act: induces the endoplasmic reticulum stress response in human glioma cells. hit rate 0.02% among 420,000. Potency, µM, inactives show at the highest dose activation, usual class: activators. U87-MG GRP78 promoter luciferase reporter, 16 h; active = well fitted activation curve with a large enough effect; inconclusive = small, poorly fitted or top-dose-only effect; inactive = no such curve, though single readings can be large or run the other way; also: potency is read from the fitted curve at half-maximal effect; series mostly up to about 76 µM; % of control where 0% means no effect; nearly all actives have a fitted effect of over 35% in size
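Stably transfected U87-MG glioma cells carrying a GRP78-based luciferase sensor; 16 h compound incubation. Luminescence end-point read 10 min after Bright-Glo addition at room temperature.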
TRPML1 inh: inhibitors of human TRPML1 channel; Q9GZU1; TRPML1-inducible cells, Ca2+ dye fluorescence, FDSS; stronger effect = lower value; inhibition of EC80 agonist-evoked calcium signal; activity change, negative = inhibition, % (no concentration beside the values); hit rate 0.02% among 390,000; in the data active = activity change below about -50%; inconclusive = between about -30% and that limit;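 also: stimulus is agonist 54-4 at its EC80 concentration; % is scaled to controls: 0 for no effect and ±100 for the full control effect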
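TRPML1-DL cells, Tet-induced overnight (~16 h, 37 °C) at 1,500 cells/well, were loaded with Ca8 no-wash dye plus quencher for 45-90 min at room temperature. Compounds were pinned during FDSS kinetic reading; agonist 54-4 at EC80 (4 uM final) then added.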
TRHR PAM: allosteric enhancers of human TRH receptor; P34981; TRHR cells, fluo-8 calcium fluorescence, EC20 TRH enhancement; enhancement, % at 2 µM; hit rate 0.66% among 360,000; AID 493056; in the data active = enhancement above about 30%; also: 0% is about no effect
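TRHR-expressing cells loaded with fluo-8 calcium dye were read kinetically (ex 480/em 530) during compound addition, then stimulated with an EC20 of TRH (10 nM final). Enhancement of the Gq-mediated intracellular calcium response was scored.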
An asterisk follows results filed as active; ? = inconclusive; nt = no result shown.

SMILES	TRPML1 agonist	TRHR ag	GRP78 ERSR act	TRPML1 inh	TRHR PAM
COC(=O)c1ccc(NC(=O)Cn2nc(C)c3ccccc3c2=O)cc1	-1	0	-3%	4	0
O=C1c2ccccc2NC(c2cn[nH]c2-c2ccc(Cl)cc2)N1O (configuration not stated)	0	-1	-6%	11	-3
Cc1ncc2c(c1CNC(=O)c1ccc3c(c1)OCO3)CCN(C(=O)c1cc3ccccc3o1)C2	nt	nt	-3%	nt	nt
C=CCc1cccc(/C=N/n2cnnc2)c1O	0	0	-2%	-10	32*
O=C(O)CC1(CC(=O)Nc2ccc3ccccc3n2)CCCCC1	1	0	-4%	-4	32*
Cc1cnc(SCc2ccccn2)nc1C1CCCN(C(=O)c2cc3ccccc3oc2=O)C1 (configuration not stated)	nt	nt	4%	nt	nt
O=C(CN1Cc2ccccc2OC(c2ccsc2)C1)NCC1OCCc2ccccc21 (configuration not stated)	nt	nt	-2%	nt	nt
COc1ccc(C2C(C(C)=O)=C(C)N=c3s/c(=C\c4cc(C)n(C)c4C)c(=O)n32)c(OC)c1 (configuration not stated)	29	53*	-3%	10	10
Nc1nc(-c2ccccc2)c(-c2ccccc2)n1N	nt	4	?	nt	-2
Cc1cc2c(s1)c1cnn(Cc3cccc(C(F)(F)F)c3)c(=O)c1n2C	nt	1	nt	nt	-3
Cc1c(O)c(S(=O)c2ccccc2)c(=O)n(-c2ccccc2)c1-c1ccccc1 (configuration not stated)	0	1	-4%	-9	32*
COc1ccc(S(=O)(=O)N2CCN(c3ccccc3F)CC2)cc1-c1noc(C)n1	2	74*	0%	-17	-7
CC(C)N(Cc1cnn(C)c1)Cc1nc(COc2ccccc2)no1	1	0	-2%	-9	-2
COc1ccccc1N1CCN(c2ccc3cc(S(=O)(=O)N4CCCCC4)ccc3n2)CC1	96*	0	-5%	-19	1
CCCn1c(=O)c(C(=O)NNC(=O)c2ccccc2Cl)c(O)c2ccccc21	?	30*	-1%	9	-2
Fc1ccc(/C=C/c2ccc3ccccc3n2)cc1	0	nt	-3%	nt	nt
COc1ccccc1-c1ccnc(-n2ncc(C(=O)N(C)C(C)c3ccon3)c2C2CC2)n1 (configuration not stated)	nt	nt	6%	nt	nt
COc1c2ccccc2c(OC)c2ccccc12	0	0	2%	3	-5
Cc1cccnc1NC(=O)Nc1cccc(Cl)c1	0	0	4%	5	32*
Cc1ccc(-c2ccnc(-n3ncc(C(=O)NCCN4CCOCC4)c3C3CC3)n2)o1	nt	nt	-4%	nt	nt
O=c1c(Oc2ccccc2Br)c(C(F)(F)F)oc2c(CN3CCCC3)c(O)ccc12	0	1	-3%	8	32*
COc1cc(=O)n2c(c1C(=O)NC(C)c1ccco1)CCN(C(=O)c1ccnc(Cl)c1)CC2 (configuration not stated)	nt	nt	-3%	nt	nt
O=C(Nc1c[nH]c(=O)[nH]c1=O)c1ccccc1Cl	1	0	2%	-6	30*
COc1cc(=O)n2c(c1C(=O)NCc1ccco1)CCN(Cc1cccc(Cl)c1)CC2	nt	nt	-4%	nt	nt
COc1ccc(NC(=O)COC(=O)c2ccc(-n3cnnn3)cc2)cc1Cl	1	0	-6%	-13	31*
SMILES	TRPML1 agonist	TRHR ag	GRP78 ERSR act	TRPML1 inh	TRHR PAM
O=C(c1nc2n(n1)C(c1ccc(Cl)cc1)C=C(c1ccccc1)N2)N1CCOCC1 (configuration not stated)	9	33*	-3%	-12	6
O=C(/C=C/c1cn(CC(O)CN2CCCCCC2)c2ccccc12)c1ccccc1 (configuration not stated)	5	5	-6%	4	-2
Cc1cnc(SCc2ccccn2)nc1C1CCCN(C(=O)c2ccc3c(c2)OCO3)C1 (configuration not stated)	nt	nt	1%	nt	nt
Cc1csc(SCC(=O)NCC2Cc3cc(-c4cncnc4)ccc3O2)n1 (configuration not stated)	nt	nt	-1%	nt	nt
N#C/C(=C\c1ccc(N2CCOCC2)o1)c1nc2ccccc2[nH]1	60*	0	-10%	-13	3
N#Cc1c(-c2ccc3c(c2)OCO3)csc1N	4	0	5%	2	0
CCCCn1c(=N)n(CC(=O)C(C)(C)C)c2ccccc21	1	0	-5%	-4	10
O=C(NCc1ccncc1)c1cnn(-c2ncc3c(n2)-c2ccccc2CC3)c1C1CC1	nt	nt	-2%	nt	nt
COc1ccccc1C1CN(CCNC(=O)[C@@H]2CSC(=O)N2)Cc2ccccc2O1 (some centres not stated)	nt	nt	-4%	nt	nt
O=C(CNC(=O)c1ccc(Br)o1)NNC(=O)c1ccc(Br)cc1	0	0	-2%	5	-13
Cc1oc(-c2ccccc2NC(=O)C2CCC2)nc1CNC(=O)c1ccc2ccccc2c1	nt	nt	1%	nt	nt
Cc1ccc2oc3c(c(=O)c2c1)C1(C(=O)N(C)c2ccccc21)N(CCCO)C3=O (configuration not stated)	0	0	-3%	6	36*
CC[C@@H]1OC(=O)C[C@H](O)[C@@H](C)[C@@H](O[C@H]2O[C@@H](C)[C@H](O[C@@H]3C[C@](C)(O)[C@H](O)[C@@H](C)O3)[C@@H](N(C)C)[C@@H]2O)[C@@H](C=O)C[C@@H](C)C(=O)/C=C/C(C)=C[C@@H]1CO[C@H]1O[C@@H](C)[C@H](O)[C@H](OC)[C@@H]1OC	nt	nt	-4%	nt	nt
CC1Cc2cc(S(=O)(=O)NCc3ccc(N(C)C)cc3)ccc2N1C(=O)C1CCC1 (configuration not stated)	-1	0	-3%	1	45*
CC1C/C(=N/O)C(C)CN1 (configuration not stated)	0	1	-5%	2	34*
Cc1ccc(C)c(NC(=O)CCCN2C(=O)C(c3ccccc3)Oc3cccnc32)c1 (configuration not stated)	2	0	-1%	0	53*
Cc1c(C(=O)N(C)C2CCOC2)cnn1-c1ncc2c(n1)-c1ccccc1CCC2 (configuration not stated)	nt	nt	3%	nt	nt
CC(C)OCCCNc1ncnc2c1cnn2-c1ccccc1	-2	0	-10%	1	33*
Cc1cc(/C=N/Nc2nc(N3CCOCC3)nc(N3CCOCC3)n2)c(C)n1-c1ccccc1	-1	-1	1%	-4	32*
CCc1ccc(NC(=O)C2(c3ccccc3)CC2(Cl)Cl)cc1 (configuration not stated)	54*	6	0%	-12	-2
O=C(CNS(=O)(=O)c1ccccc1F)NNC(=O)c1ccc(Br)cc1	0	0	-3%	7	32*
CN1/C(=C\C(=O)c2cccc(S(=O)(=O)N3CCCCC3)c2)C(C)(C)c2ccccc21	-1	0	-1%	-3	30*
Cc1ccc(NC(=O)CN2C(=O)c3cccnc3Sc3ccccc32)cc1C	-1	-1	6%	-2	33*
Brc1ccc2c(c1)C(c1ccc(N3CCOCC3)cc1)=NNC(c1cccs1)=N2	0	0	32µM*	-5	-2
